Results: PubChem BioAssay AID504850 (National Center for Advancing Translational Sciences (NCATS), 2011)
The campaign covered roughly 2,300 compounds. About 1,200 (52%) were called active. About 34% were inconclusive and are not listed. The call rests on the fitted dose curve; in most records, active means well fitted inhibition curve with a large enough effect; inconclusive means small, poorly fitted or top-dose-only effect, or effect the other way; inactive means no such curve, though single readings can be large or run the other way. So high a share suggests a set chosen from earlier hits. The list shows a part of the results.

test: Confirmation screen for delayed death inhibitors of the malarial parasite plastid, 48 hour incubation; further: nearly all actives have a fitted effect of over 65% in size; conditions: P. falciparum-infected erythrocytes, luciferase growth; series mostly up to 28.7 µM
Outline: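 Erythrocytes infected with luciferase-expressing P. falciparum (2% hematocrit, 0.1% parasitemia) incubated with compounds 48 hours at 37 C, 5% CO2, in RPMI/Albumax. Growth inhibition scored as reduced luminescence after detection reagent.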
Potency means the concentration at half of the fitted maximal effect.

Compound	Potency
Cn1cc([N+](=O)[O-])c(C(=O)Nc2ccc(C3CCCCC3)cc2)n1	inactive
COc1ccccc1CNC(=O)c1ccc(-c2ccccc2Cl)o1	12.6 µM (active)
Cc1cc(NC(=O)CSCC(=O)Nc2ccccc2Oc2ccccc2)no1	14.1 µM (active)
CN(c1ccccc1)S(=O)(=O)c1cc(C(=O)N2CCN(c3ncccn3)CC2)ccc1Cl	11.2 µM (active)
CC(C)OCCCNc1ncnc2c1[nH]c1ccc(F)cc12	4.47 µM (active)
CC(=O)Nc1sc(C)c(C)c1C(=O)OCC(=O)N(CC(C)C)C1CCS(=O)(=O)C1 (stereo not given)	12.6 µM (active)
CN(C)c1cc[n+](Cc2c(Cl)cccc2Cl)cc1	2.24 µM (active)
CCOc1ccc2c(c1)sc(N)[n+]2Cc1cc(C)cc2cccnc12	5.62 µM (active)
CC(=O)NC(C)c1nc2ccccc2n1CC(=O)N1C(C)CCCC1C (stereo not given)	inactive
COC(=O)c1ccc(Sc2nnnn2-c2ccccc2)c([N+](=O)[O-])c1	11.2 µM (active)
CCOC(=O)c1ccc(N2N=C(C)/C(=C/C=C/c3ccco3)C2=O)cc1	6.31 µM (active)
COc1cccc2sc(Nc3nnc(-c4ccc(F)cc4)o3)nc12	7.08 µM (active)
COc1cc(/C=C/C(=O)c2ccc(NS(=O)(=O)c3ccc(C)cc3)cc2)ccc1OC(F)F	12.6 µM (active)
Cc1c(OC(C)C(=O)NCc2cccnc2)ccc2c3c(c(=O)oc12)CCCC3 (stereo not given)	1.58 µM (active)
Cc1cccc(NC(=O)Cc2coc3ccc4ccccc4c23)n1	12.6 µM (active)
CN(Cc1ccccc1Cl)C(=O)C1CCC(=O)N(CCc2cccc(F)c2)C1 (stereo not given)	11.2 µM (active)
CC(=O)NCCC(=O)Nc1cc(S(=O)(=O)N2CCOCC2)ccc1Oc1ccccc1	11.2 µM (active)
CCc1c(C(=O)NC2CCCc3ccccc32)[nH]c(C)c1C(C)=O (stereo not given)	inactive
COc1ccc(CN2CCN(C(=O)c3ccc(CNS(=O)(=O)c4ccc(C)cc4)cc3)CC2)c(OC)c1OC	12.6 µM (active)
COc1ccc(/C=N/NC(=O)c2cc(-c3ccccc3OC(C)C)nc3ccccc23)cc1CN1CCOCC1	inactive
CCOC(=O)C1=C(C)N=c2s/c(=C\c3ccc(OCC(=O)O)cc3)c(=O)n2C1c1ccc(OC(C)C)cc1 (stereo not given)	5.01 µM (active)
Nc1nc(N)nc(-c2cc([N+](=O)[O-])ccc2O)n1	inactive
COC(=O)c1cn(C)c2ccc(S(=O)(=O)N3CCCC3)cc2c1=O	inactive

Compound	Potency
O=C(Nc1cccc([N+](=O)[O-])c1)c1ccc2nsnc2c1	inactive
O=C(NCc1cccnc1)c1nc(-c2ccccc2)n(-c2ccccc2)n1	inactive
COCCN1CCCC(CNCc2cn(C)nc2-c2ccc(Oc3ccccc3)cc2)C1 (stereo not given)	7.94 µM (active)
C=CCNC(=O)c1onc(CSc2cc(C)cc(C)c2)c1C(=O)O	inactive
Cc1ccc(NC(=O)c2ccc3c(SCC(=O)O)c4c(nc3c2)CCCC4)c(Br)c1	11.2 µM (active)
O=C(CCN1C(=O)/C(=C\c2ccc(F)cc2)SC1=S)Nc1ccccc1	inactive
O=C(NCc1cccc(Cl)c1)C1CCC(=O)N(CC2CCCCC2)C1 (stereo not given)	14.1 µM (active)
COc1cccc(CN2CCN(c3nc4nonc4nc3N3CCCCC3)CC2=O)c1	10 µM (active)
Cc1cc(=O)oc2c3c(cc(OCC(=O)Nc4cccnc4)c12)OC(C)(C)CC3	3.98 µM (active)
O=C1C2CCCN2C(c2ccccc2)N1c1nccs1 (stereo not given)	inactive
O=[N+]([O-])c1cccc(/C=C/c2nc[nH]c2[N+](=O)[O-])c1	7.94 µM (active)
CC(Oc1ccccc1F)C(=O)Nc1ccc2ccccc2c1 (stereo not given)	inactive
CCCSc1nc2c(cnn2-c2ccccc2)c(=O)[nH]1	inactive
C/C(N)=C(/C#N)C(=O)COC(=O)c1cc(C)n(-c2ccc(F)cc2)c1C	10 µM (active)
O=C(Nc1ccc(N2CCCCC2)c(Cl)c1)c1cccnc1	11.2 µM (active)
CC[n+]1ccccc1/C=C/c1ccc(N(C)C)cc1	2.24 µM (active)
Cc1cc(C)cc(NC(=O)c2ccc(CN3CCc4ccccc4C3)cc2)c1	14.1 µM (active)
CCC1CCC(C(=O)NC(CCSC)C(=O)NCCN(CC(C)C)CC(C)C)CC1 (stereo not given)	12.6 µM (active)
CCS(=O)(=O)c1nc(S(=O)(=O)c2ccc(C)cc2)c(N2CCC3(CC2)OCCO3)s1	12.6 µM (active)
CN1CCN(c2ncnc3c2c(-c2ccccc2)cn3-c2ccc(F)cc2)CC1	11.2 µM (active)
Cc1ccc2cc3cc(C(=O)NCCCN4CCCC4=O)oc3nc2c1	3.16 µM (active)
CCOC(=O)c1c(C)[nH]c(C(=O)Nc2cc(OCC)c(N3CCOCC3)cc2OCC)c1C	2.51 µM (active)
Cc1nn(Cc2ccccc2Cl)c(C)c1C(=O)Nc1nnc(C2CC2)s1	11.2 µM (active)

Compound	Potency
CC(C)Cc1ccc(C(=O)Nc2ccc(Cc3ccncc3)cc2)o1	12.6 µM (active)
CSCCC(NC(=O)c1ccccc1Cl)C(=O)N1CCN(C(c2ccccc2)c2ccccc2)CC1 (stereo not given)	3.98 µM (active)
C=CCN1C(=O)[C@@H]2Cc3c([nH]c4ccccc34)C(c3ccc(O)cc3)N2C1=S (stereo not given in full)	12.6 µM (active)
O=C/C=C/c1c(-c2ccccc2)cc2oc3ccccc3cc1-2	inactive
CCC(C(=O)O)C1OC(C(C)C(O)C(C)C(=O)C(CC)C2OC3(C=CC(O)C4(CCC(C)(C5CCC(O)(CC)C(C)O5)O4)O3)C(C)CC2C)C(C)CC1C (stereo not given)	0.251 µM (active)
O=S1(=O)C=C(Sc2nc3cc(Cl)ccc3o2)c2ccccc21	11.2 µM (active)
Cc1csc(NC(=O)Cc2coc3cc(C)c(C(C)C)cc23)n1	14.1 µM (active)
CCC(=O)NCCc1cc2ccc(C)cc2[nH]c1=O	inactive
CSc1ccc(CNC(=O)C(C)n2nc(C)c3c(C)n(-c4ccccc4)nc3c2=O)cc1 (stereo not given)	14.1 µM (active)
COc1cccc(NC(=O)c2nc(S(C)(=O)=O)ncc2Cl)c1	inactive
Brc1ccc(/C=N/Nc2ncnc3c2cnn3Cc2ccccc2)cc1	3.98 µM (active)
C[C@H]1[C@@H](OC(=O)CCC(=O)O)OC2OC3(C)CC[C@H]4[C@H](C)CC[C@@H]1[C@@]24OO3 (stereo not given in full)	0.0398 µM (active)
CCC(C)[C@@H](NC(=O)OC(C)(C)C)c1nnc(S(=O)(=O)Cc2cccc(C)c2)o1 (stereo not given in full)	14.1 µM (active)
O=C1c2cccc3cc([N+](=O)[O-])cc(c23)C(=O)N1CCN1CCCC1	10 µM (active)
O=C(NNc1nc(-c2ccccc2)cs1)c1ccco1	2.24 µM (active)
Cc1cccc2cc3c(nc12)SC(=NCC1CCCO1)N(Cc1ccco1)C3 (stereo not given)	1.78 µM (active)
O=C1/C(=C/c2ccc(Cl)cc2)SC(=S)N1CCC(=O)N1CCCCC1CCO (stereo not given)	15.8 µM (active)
O=C(c1cccc(S(=O)(=O)N2CCc3ccccc32)c1)N1CCN(c2ccccc2)CC1	14.1 µM (active)
C(=N\N(c1ccccc1)c1ccccc1)/c1ccccn1	inactive
C/C(CC(=O)NC1CCCCC1)=N\NC(=O)COc1ccc(C)cc1Br	inactive
CC(C)(C)c1nc(SCC(=O)Nc2nc3c(s2)CCCC3)c2ccccc2n1	4.47 µM (active)
C=C[C@]1(C)C[C@@H](OC(=O)CSCCN(CC)CC)[C@]2(C)C(C)CC[C@]3(CCC(=O)[C@H]32)[C@@H](C)[C@@H]1O (stereo not given in full)	14.1 µM (active)
CN(C)c1ccc(CN(C(=O)c2ccccc2Br)C2CCS(=O)(=O)C2)cc1 (stereo not given)	14.1 µM (active)

Compound	Potency
Cc1ccc(Oc2nc3ccccn3c(=O)c2/C=C(\C#N)C(=O)NC2CCS(=O)(=O)C2)c(C)c1 (stereo not given)	12.6 µM (active)
CCCC(=O)N=C1SC2CS(=O)(=O)CC2N1c1ccc(CC)cc1 (stereo not given)	7.94 µM (active)
Cc1ccc(N(Cc2ccco2)C(=O)c2ccc(N3CCCCC3)c([N+](=O)[O-])c2)cc1	11.2 µM (active)
N=C1S/C(=C\c2ccco2)C(=O)N1c1nccs1	14.1 µM (active)
COc1ccc2c(c1OC)C(=O)N1N=C(c3ccccc3)CC21 (stereo not given)	5.01 µM (active)
COc1ccc(C2c3c(ncn(CCN4CCOCC4)c3=N)Oc3ccc4ccccc4c32)cc1OC (stereo not given)	4.47 µM (active)
CC(=O)c1c(C)[nH]c(C(=O)COC(=O)COc2ccccc2F)c1C	inactive
Oc1ccc(-c2n[nH]c(=S)n2-c2ccc3c(c2)OCCO3)c(O)c1	0.708 µM (active)
Cc1cc(C)cc(NC(=O)c2cccnc2)c1	inactive
COc1ccc(OC)c(NC(=O)c2ccccc2N(C)S(=O)(=O)c2ccc(C)cc2)c1	14.1 µM (active)
O=C(c1cccs1)N1CCC(c2nc3c(nnn3Cc3c(Cl)cccc3Cl)c(=O)[nH]2)CC1	7.94 µM (active)
CC(C)[C@H](NC(=O)N1CCn2c1nc1ccccc12)C(=O)N[C@H](C(=O)O)c1ccccc1	inactive
CCC(=O)c1ccc(OCC(O)CNC(C)c2ccccc2)cc1 (stereo not given)	11.2 µM (active)
O=C(NCc1ccc(F)cc1)C1CCN(S(=O)(=O)c2ccc(Br)s2)CC1	12.6 µM (active)
COc1ccc(C(=O)CSc2nnc(C3CCCCC3)n2N)c(OC)c1	8.91 µM (active)
Cc1ccc(CNS(=O)(=O)c2ccc(C)s2)cc1	inactive
Cc1ccc(OCC(=O)Nn2cnnc2)c(Br)c1	inactive
CC[N+](CC)(CC)CCCCOc1ccc2c(c1)C(=O)c1cc(OCCCC[N+](CC)(CC)CC)ccc1-2	0.0398 µM (active)
COc1ccc(CN2CCN(C(=O)CCC(=O)Nc3nnc(C4CCCCC4)s3)CC2)cc1F	12.6 µM (active)
CCOC(=O)Nc1ccc2c(CNC(C)c3ccccc3OC)cc(=O)oc2c1 (stereo not given)	14.1 µM (active)
Cc1c(NC(=S)NC(=O)C(C)(C)C)c(=O)n(-c2ccccc2)n1C	inactive
